Measurements: PubChem BioAssay (NCI)
The panel holds about 83,000 compounds, 20% with a hit somewhere; the sample as a whole holds those more often.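 Assay: single dose, 48 h. Readout: percent growth (0 = no net growth; negative = cell death). Active: <10.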 The source made the active and inactive calls.

Columns and labels:
Test in all cases: NCI-60 one-dose screen, 48 h (100 = growth as untreated, 0 = no growth, -100 = all killed)
SR leukemia = settings: 10 µM
RPMI-8226 leukemia = settings: 10 µM
OVCAR-8 ovarian = settings: 10 µM
OVCAR-5 ovarian = settings: 10 µM
OVCAR-4 ovarian = settings: 10 µM
IGROV1 ovarian = settings: 10 µM
HS 578T breast = settings: 10 µM
T-47D breast = settings: 10 µM
BT-549 breast = settings: 10 µM
MDA-MB-435 melanoma = settings: 10 µM
SW-620 colon = settings: 10 µM
MCF7 breast = settings: 10 µM unless noted
HCT-116 colon = settings: 10 µM
HCC-2998 colon = settings: 10 µM
KM12 colon = settings: 10 µM
SK-OV-3 ovarian = settings: 10 µM
OVCAR-3 ovarian = settings: 10 µM
NCI/ADR-RES ovarian = settings: 10 µM

| SMILES | growth (SR leukemia) | growth (RPMI-8226 leukemia) | growth (OVCAR-8 ovarian) | growth (OVCAR-5 ovarian) | growth (OVCAR-4 ovarian) | growth (IGROV1 ovarian) | growth (HS 578T breast) | growth (T-47D breast) | growth (BT-549 breast) | growth (MDA-MB-435 melanoma) | growth (SW-620 colon) | growth (MCF7 breast) | growth (HCT-116 colon) | growth (HCC-2998 colon) | growth (KM12 colon) | growth (SK-OV-3 ovarian) | growth (OVCAR-3 ovarian) | growth (NCI/ADR-RES ovarian) |
| --- | --- | --- | --- | --- | --- | --- | --- | --- | --- | --- | --- | --- | --- | --- | --- | --- | --- | --- |
| C#CCSc1nnnn1-c1ccc(Br)c(C)c1 | 74.4% (inactive) | 62.1% (inactive) | 82.5% (inactive) | 90% (inactive) | 80.8% (inactive) | -28.7% (active) | 78.2% (inactive) | 87.6% (inactive) | 103% (inactive) | 95.8% (inactive) | 99.9% (inactive) | 82.4% (inactive) | 88% (inactive) | 121% (inactive) | 102% (inactive) | – | – | – |
| O=C(c1ccc(O)cc1)c1ccc(O)cc1 | 88.7% (inactive) | 107% (inactive) | 99.9% (inactive) | 105% (inactive) | – | 108% (inactive) | 107% (inactive) | 113% (inactive) | 122% (inactive) | 105% (inactive) | 113% (inactive) | 113% (inactive) | 95% (inactive) | 105% (inactive) | 100% (inactive) | 114% (inactive) | 111% (inactive) | 110% (inactive) |
| COc1cc(/C=N\Nc2ccccc2)ccc1OC(=O)c1ccccc1 | 49.6% (inactive) | 54.3% (inactive) | 80.1% (inactive) | 64.4% (inactive) | – | 60.6% (inactive) | 87.6% (inactive) | 36.1% (inactive) | 91% (inactive) | 44.5% (inactive) | 69.8% (inactive) | 56.4% (inactive) | 71.3% (inactive) | 74.9% (inactive) | 8.69% (active) | – | 70.5% (inactive) | 51.2% (inactive) |
| CC[N+](C)(CC)CCO | 104% (inactive) | 102% (inactive) | 94.3% (inactive) | 100% (inactive) | – | 104% (inactive) | 107% (inactive) | 93.4% (inactive) | 99.9% (inactive) | 100% (inactive) | 100% (inactive) | 103% (inactive) | 105% (inactive) | 102% (inactive) | – | 103% (inactive) | 108% (inactive) | 105% (inactive) |
| CCC(O)CC(CC)CO (centres undefined) | 108% (inactive) | 111% (inactive) | 104% (inactive) | 104% (inactive) | – | 114% (inactive) | 130% (inactive) | 115% (inactive) | – | 114% (inactive) | 110% (inactive) | 97.8% (inactive) | 100% (inactive) | 109% (inactive) | 128% (inactive) | 115% (inactive) | 130% (inactive) | 110% (inactive) |
| CCOC(=O)C/C(C)=N\O | 104% (inactive) | 104% (inactive) | 109% (inactive) | 106% (inactive) | – | 101% (inactive) | 101% (inactive) | 98.3% (inactive) | 97.1% (inactive) | 107% (inactive) | 101% (inactive) | 101% (inactive) | 103% (inactive) | 101% (inactive) | 104% (inactive) | 103% (inactive) | 99.9% (inactive) | 96.6% (inactive) |
| Cc1c(C(=O)O)c(=O)n(-c2ccccc2)n1C | 123% (inactive) | 107% (inactive) | 103% (inactive) | 110% (inactive) | – | 117% (inactive) | – | 98.8% (inactive) | 114% (inactive) | 107% (inactive) | – | 112% (inactive) | 113% (inactive) | 106% (inactive) | 120% (inactive) | 107% (inactive) | 141% (inactive) | 101% (inactive) |
| COc1cc(C(=O)N/N=C/c2cccc([N+](=O)[O-])c2)cc(OC)c1OC | 28.5% (inactive) | 77.1% (inactive) | 83.1% (inactive) | 83.7% (inactive) | – | 60.6% (inactive) | 49.3% (inactive) | 51.9% (inactive) | 58% (inactive) | 1.31% (active) | 23.8% (inactive) | 23.9% (inactive) | 23.9% (inactive) | 52.7% (inactive) | 19% (inactive) | 67.2% (inactive) | 12.2% (inactive) | 38.1% (inactive) |
| CC(=O)Oc1ccc(Br)cc1C(=O)O | 99.1% (inactive) | 99.5% (inactive) | 104% (inactive) | – | 104% (inactive) | 98.4% (inactive) | – | 97.6% (inactive) | 97.7% (inactive) | 104% (inactive) | 107% (inactive) | 94.3% (inactive) | 95.4% (inactive) | 100% (inactive) | 115% (inactive) | 98.2% (inactive) | 111% (inactive) | – |
| COc1cc2c3c(n(C)c(=O)c2cc1OC)-c1cc2c(cc1C3=O)OCO2 | 17.6% (inactive) | 48.2% (inactive) | – | 78.4% (inactive) | 55.8% (inactive) | 11.3% (inactive) | 102% (inactive) | 28.2% (inactive) | 68.6% (inactive) | 72.3% (inactive) | 58.8% (inactive) | 26.8% (inactive) | 51.5% (inactive) | – | 83.9% (inactive) | 74.6% (inactive) | – | 77.5% (inactive) |
| Cc1ccc(S(=O)(=O)O)c(C)c1 | 95.2% (inactive) | – | 105% (inactive) | 104% (inactive) | 86.5% (inactive) | 103% (inactive) | 93.8% (inactive) | 92.5% (inactive) | 109% (inactive) | 107% (inactive) | 98.8% (inactive) | 95.3% (inactive) | 101% (inactive) | 107% (inactive) | 109% (inactive) | 95.7% (inactive) | 110% (inactive) | 104% (inactive) |
| O=S(=O)(O)c1ccc(Cl)c(Cl)c1 | 99.8% (inactive) | – | 114% (inactive) | 112% (inactive) | 106% (inactive) | 122% (inactive) | 120% (inactive) | 105% (inactive) | 97.7% (inactive) | 100% (inactive) | 111% (inactive) | 99.9% (inactive) | 105% (inactive) | 104% (inactive) | 111% (inactive) | 103% (inactive) | – | 106% (inactive) |
| OCc1cccc2ccccc12 | 104% (inactive) | – | 111% (inactive) | 111% (inactive) | 109% (inactive) | 120% (inactive) | – | 103% (inactive) | – | 116% (inactive) | – | 96.3% (inactive) | 103% (inactive) | 108% (inactive) | 107% (inactive) | 110% (inactive) | 105% (inactive) | 105% (inactive) |
| C/C=C/CC(C)C(O)C1C(=O)NC(CC)C(=O)N(C)CC(=O)N(C)C(CC(C)C)C(=O)NC(C(C)C)C(=O)N(C)C(CC(C)C)C(=O)NC(C)C(=O)NC(C)C(=O)N(C)C(CC(C)C)C(=O)N(C)C(CC(C)C)C(=O)N(C)C(C(C)C)C(=O)N1C (centres undefined) | -0.0306% (active) | – | 38.1% (inactive) | 32% (inactive) | 29.9% (inactive) | 43.9% (inactive) | 45.8% (inactive) | 23.2% (inactive) | -14.4% (active) | -6.76% (active) | 31.3% (inactive) | 18.7% (inactive) | 8.61% (active) | 1.86% (active) | 17.7% (inactive) | – | 17.4% (inactive) | 31.9% (inactive) |
| COc1cc2c(cc1O)CC[C@@H]1C2CC[C@@]2(C)C1CC[C@@H]2O (some centres undefined) | 15.1% (inactive) | 0% (active) | – | -41.5% (active) | 65.2% (inactive) | 25.3% (inactive) | – | 31.1% (inactive) | 23.4% (inactive) | -46.9% (active) | 12.1% (inactive) | 16.4% (inactive) | 7.39% (active) | – | 33.5% (inactive) | – | 4.72% (active) | -70.7% (active) |
| CC(=O)OCCO | 107% (inactive) | – | 101% (inactive) | 102% (inactive) | 100% (inactive) | 113% (inactive) | 115% (inactive) | 109% (inactive) | 109% (inactive) | 107% (inactive) | 107% (inactive) | 96.9% (inactive) | 103% (inactive) | 111% (inactive) | 108% (inactive) | 113% (inactive) | 110% (inactive) | 110% (inactive) |
| COc1cc2cc(c1Cl)N(C)C(=O)C[C@H](OC(=O)[C@H](C)N(C)C(C)=O)[C@]1(C)O[C@H]1[C@H](C)[C@@H]1C[C@@](O)(NC(=O)O1)[C@H](OC)C=C/C=C(\C)C2 | 10.2% (inactive) | -4.44% (active) | – | 32.4% (inactive) | – | – | 9.98% (active) | 74.6% (inactive) | -21% (active) | -53.3% (active) | 26.5% (inactive) | 14.2% (inactive) | -18.6% (active) | -32% (active) | -42.3% (active) | 36.1% (inactive) | -42.8% (active) | – |
| Nc1nc(OCc2ccccc2)c2[nH]cnc2n1 | 84.9% (inactive) | 115% (inactive) | – | 77.8% (inactive) | 65.9% (inactive) | 93.4% (inactive) | 93.6% (inactive) | 101% (inactive) | 94.4% (inactive) | 99.3% (inactive) | 102% (inactive) | 95.9% (inactive) | 95.4% (inactive) | 104% (inactive) | 112% (inactive) | 109% (inactive) | 109% (inactive) | 108% (inactive) |
